Data as given in PubChem BioAssay.

Legend:
[1] = system: Botulinum neurotoxin type F light chain protease (Clostridium botulinum); test: Botulinum neurotoxin type F light chain protease inhibition, multiplex microsphere flow cytometry, validation set (AID 588459); details: multiplex microsphere protease substrate cleavage assay, at 10 µM, active compounds read high
[2] = target: Botulinum neurotoxin type A (Clostridium botulinum) (UniProt P0DPI0); test: BoNT/A light chain protease inhibitors, biochemical, multiplex microsphere flow cytometry, validation set (AID 588460); details: at 10 µM, active compounds read high
Botulinum neurotoxin type A (Clostridium botulinum), sequence (P0DPI0 whole entry, looked up): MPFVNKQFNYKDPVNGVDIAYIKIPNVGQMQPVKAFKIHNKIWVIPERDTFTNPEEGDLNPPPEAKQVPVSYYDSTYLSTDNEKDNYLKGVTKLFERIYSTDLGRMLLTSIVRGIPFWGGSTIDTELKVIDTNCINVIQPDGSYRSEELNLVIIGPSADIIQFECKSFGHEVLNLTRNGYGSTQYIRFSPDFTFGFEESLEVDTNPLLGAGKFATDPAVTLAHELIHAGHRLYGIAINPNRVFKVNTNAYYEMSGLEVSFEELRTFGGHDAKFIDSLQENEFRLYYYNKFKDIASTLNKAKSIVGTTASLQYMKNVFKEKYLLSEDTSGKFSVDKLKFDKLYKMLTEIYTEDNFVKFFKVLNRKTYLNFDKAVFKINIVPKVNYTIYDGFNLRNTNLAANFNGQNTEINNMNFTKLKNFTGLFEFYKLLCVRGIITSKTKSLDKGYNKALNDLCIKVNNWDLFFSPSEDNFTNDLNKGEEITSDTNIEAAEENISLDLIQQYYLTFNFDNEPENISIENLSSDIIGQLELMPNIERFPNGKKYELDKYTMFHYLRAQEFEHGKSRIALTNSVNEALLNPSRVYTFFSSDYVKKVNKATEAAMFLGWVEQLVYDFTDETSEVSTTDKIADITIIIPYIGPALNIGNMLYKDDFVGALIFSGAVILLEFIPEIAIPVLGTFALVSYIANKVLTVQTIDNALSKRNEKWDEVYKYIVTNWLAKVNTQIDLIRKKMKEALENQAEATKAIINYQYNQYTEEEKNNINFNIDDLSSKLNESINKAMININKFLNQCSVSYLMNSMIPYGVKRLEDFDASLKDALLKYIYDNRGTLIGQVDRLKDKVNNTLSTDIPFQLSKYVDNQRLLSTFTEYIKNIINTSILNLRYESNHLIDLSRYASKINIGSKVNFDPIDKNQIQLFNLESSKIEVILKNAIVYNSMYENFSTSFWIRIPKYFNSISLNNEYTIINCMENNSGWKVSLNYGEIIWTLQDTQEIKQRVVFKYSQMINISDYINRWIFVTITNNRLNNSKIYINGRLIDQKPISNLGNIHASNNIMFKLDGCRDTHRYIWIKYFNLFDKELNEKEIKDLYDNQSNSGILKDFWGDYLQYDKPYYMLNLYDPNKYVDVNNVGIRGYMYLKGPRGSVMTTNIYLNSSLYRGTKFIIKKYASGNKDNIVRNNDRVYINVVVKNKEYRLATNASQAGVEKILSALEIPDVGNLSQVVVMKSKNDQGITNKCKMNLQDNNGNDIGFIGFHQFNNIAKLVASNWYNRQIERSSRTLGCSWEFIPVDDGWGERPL

[3] = target: Lethal factor (Bacillus anthracis) (UniProt P15917); test: Lethal factor protease inhibitors, Bacillus anthracis, multiplex microsphere cleavage assay, validation set (AID 588461); details: flow cytometry, at 10 µM, active compounds read high
Lethal factor (Bacillus anthracis), sequence (P15917 whole entry, looked up): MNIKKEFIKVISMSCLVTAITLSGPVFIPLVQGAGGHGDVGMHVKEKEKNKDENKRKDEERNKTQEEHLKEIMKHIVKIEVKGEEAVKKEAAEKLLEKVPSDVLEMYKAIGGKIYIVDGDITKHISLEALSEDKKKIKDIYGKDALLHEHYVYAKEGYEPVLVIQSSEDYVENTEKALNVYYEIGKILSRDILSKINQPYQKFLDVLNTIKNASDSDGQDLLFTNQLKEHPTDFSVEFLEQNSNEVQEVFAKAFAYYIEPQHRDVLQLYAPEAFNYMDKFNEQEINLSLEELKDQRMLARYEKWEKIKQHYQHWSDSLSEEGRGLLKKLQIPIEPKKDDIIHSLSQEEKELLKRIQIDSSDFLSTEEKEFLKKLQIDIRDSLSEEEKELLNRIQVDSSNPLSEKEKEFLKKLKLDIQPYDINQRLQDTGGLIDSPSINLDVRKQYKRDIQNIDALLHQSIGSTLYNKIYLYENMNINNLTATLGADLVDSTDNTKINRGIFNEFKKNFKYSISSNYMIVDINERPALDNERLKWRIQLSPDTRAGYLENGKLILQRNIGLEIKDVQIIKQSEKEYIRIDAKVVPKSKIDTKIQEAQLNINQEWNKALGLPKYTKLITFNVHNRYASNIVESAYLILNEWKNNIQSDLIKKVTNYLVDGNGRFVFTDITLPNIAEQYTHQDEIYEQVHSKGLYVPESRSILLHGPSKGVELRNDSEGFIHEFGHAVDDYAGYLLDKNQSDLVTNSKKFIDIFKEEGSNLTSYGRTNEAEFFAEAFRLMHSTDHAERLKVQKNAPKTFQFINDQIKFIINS

Measured: inhibition

O=c1c(-c2ccccc2)c(O)c2cccc3c2n1CCC3
inactive: [1] 3.3% | [2] 0.8% | [3] 10.4%

CC(=O)NC(Cc1ccccc1)C(=O)OCC(=O)c1ccccc1 (stereo not drawn)
inactive: [1] -2.6% | [2] -1.5% | [3] -3.3%

O=C(NCCC(c1ccccc1)c1ccco1)c1cccs1 (stereo not drawn)
inactive: [1] 3.1% | [2] -2.7% | [3] 3%

C#C[C@]1(O)CC[C@H]2[C@@H]3CCc4cc(OC5CCCC5)ccc4[C@H]3CC[C@@]21C
inactive: [1] -0.9% | [2] 0.8% | [3] 0.5%

CCCCNc1ccc(C(=O)OCCN(C)C)cc1
inactive: [1] 0.2% | [2] 0.4% | [3] 2.7%

COc1ccccc1-c1ccc(/C=C2/C=C(CC(C)C)OC2=O)o1
inactive: [1] 4.8% | [2] 1.7% | [3] 7.1%

COc1ccc2oc(=O)c(C(=O)Nc3ccccc3-c3ccccc3)cc2c1
inactive: [1] 3.1% | [2] 0.3% | [3] -1.6%

CN(C)CCOc1ccc(Cl)cc1C(C)(C)C
inactive: [1] -7.7% | [2] -2.2% | [3] -7.1%

COCCc1ccc(OCC(O)CNC(C)C)cc1 (stereo not drawn)
inactive: [1] -1.4% | [2] -1.4% | [3] -2.9%

CC(C)(S)[C@@H](N)C(=O)O
inactive: [1] 2.9% | [2] -0.8% | [3] 1.1%

COc1ccc(-c2[nH]ncc2C=O)cc1OC
inactive: [1] -3.5% | [2] -0.8% | [3] -2.5%

CC1(C)C(=O)OC(C(=O)c2ccc(Cl)cc2)C(C)(C)C1=O (stereo not drawn)
inactive: [1] 1.9% | [2] 1.3% | [3] -3.1%

NC(=O)c1ccccc1O
inactive: [1] -3.5% | [2] -1.1% | [3] 2.5%

COc1ccc(C(=O)Nc2ccccc2C(=O)NCCCn2ccnc2)cc1
inactive: [1] -3.6% | [2] -1.8% | [3] -3.7%

Cc1c(O)c(=O)ccn1C
inactive: [1] 3.3% | [2] -1% | [3] 0.9%

COc1ccc(CN(C)CCc2ccccn2)cc1OC
inactive: [1] -2.7% | [2] 0.2% | [3] -7.1%

CNC(=O)Oc1ccc2c(c1)[C@]1(C)CCN(C)[C@@H]1N2C
inactive: [1] -0.4% | [2] 1.1% | [3] 0.5%

Cc1cccc(CN2CCN(C(c3ccccc3)c3ccc(Cl)cc3)CC2)c1 (stereo not drawn)
inactive: [1] -0.2% | [2] -2% | [3] -9.2%

COC(=O)C1=CN(Cc2cccs2)C=C(C(=O)OC)C1c1cccc(Cl)c1
inactive: [1] -4.5% | [2] -0.4% | [3] -4%

Clc1ccc(CCNc2ncnc3nc[nH]c23)cc1
inactive: [1] 4.5% | [2] 0.1% | [3] -3.1%

COc1cc2ccc(=O)oc2c(O)c1OCC=C(C)C
inactive: [1] -4.9% | [2] 1.4% | [3] 1.2%

CCOc1ccc2ccccc2c1CNc1nnnn1C
inactive: [1] -0.1% | [2] -1.2% | [3] -1.5%

CC(C)NC(=O)C1(c2ccccc2)CCOCC1
inactive: [1] -2.6% | [2] -0.5% | [3] -2.6%

COC(=O)c1cc(OC)c(OC)cc1NC(=O)Nc1ccc(OC)cc1OC
inactive: [1] -4% | [2] -0.8% | [3] 5.9%

O=C(NCCN1CCCCC1)c1c(O)c2ccccc2[nH]c1=O
inactive: [1] 3.5% | [2] 0.4% | [3] -3.9%

CCc1cn([C@H]2C[C@H](O)[C@@H](CO)O2)c(=O)[nH]c1=O
inactive: [1] -0.5% | [2] -2.2% | [3] 1.6%

CCn1cc(CN2N=C(C)CC2c2ccccc2)c(C)n1 (stereo not drawn)
inactive: [1] -0.5% | [2] 0% | [3] -2.2%

COCCOC(=O)c1c(C)oc2ccc(OCc3cc(C(=O)OC)oc3C)cc12
inactive: [1] -0.6% | [2] -0.8% | [3] 1.6%

O=C(N/N=C\c1cc([N+](=O)[O-])ccc1N1CCOCC1)c1ccccn1
inactive: [1] -0.1% | [2] -1.3% | [3] 2.6%

COc1cc2cc(C(=O)O)[nH]c2c(OC)c1OC
inactive: [1] 0.5% | [2] -0.4% | [3] -3.8%

O=C(CCN1CCC(c2ccccc2)C1)c1ccc2c(c1)OCCO2 (stereo not drawn)
inactive: [1] 4.6% | [2] -0.2% | [3] -1.8%
